According to PubChem BioAssay (Tox21):
Results filed as inconclusive are left out. A call without a number means that no potency is given here. The source made the active and inactive calls. Unless noted, calls follow the shape of the dose curve; as a rule, active = well fitted curve in the direction sought with a large enough effect in the repeat runs; inconclusive = weak or mixed curves; inactive = no such curve, though single readings can be large; an effect the other way counts as inactive or inconclusive.

Legend:
[1] = Human pregnane X receptor (PXR) small molecule agonists, qHTS cell viability counter screen (AID 1346977); also: nearly all actives have a fitted effect of over 50% in size; also: potency is read from the fitted curve at half-maximal effect
Summary of the method: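 In each well, the PXR reporter HepG2 line was checked for viability: CellTiter-Fluor reagent added 23hr post-dosing, fluorescence read after 1hr incubation at 37C.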

[2] = Caspase-3/7 induction in HepG2 cells by small molecules, qHTS assay (AID 1346978); also: nearly all actives have a fitted effect of over 15% in size
Summary of the method: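 Caspase-3/7 induction was measured by Caspase-Glo 3/7 luminescence (30 min, room temperature) after a 17 hr compound exposure of wild-type HepG2 cells seeded at 2,000 per well and pre-incubated 5 hr.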

[3] = Caspase-3/7 induction in CHO-K1 cells by small molecules, qHTS assay (AID 1346980); also: nearly all actives have a fitted effect of over 15% in size
Summary of the method: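 Luminescent Caspase-Glo 3/7 read (30min, room temperature) quantified apoptosis induction. Cells were wild-type CHO-K1, treated with compound for 17hr at 37 C and 5% CO2.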

[4] = Caspase-3/7 induction in HepG2 cells by small molecules, qHTS cell viability counter screen (AID 1346981); also: series mostly up to about 92 µM; nearly all actives have a fitted effect of over 30% in size
Summary of the method: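 CellTiter-Fluor fluorescence measured viability in the same wells used for Caspase-Glo 3/7. HepG2 (wild type) at 2,000 cells/well were pre-incubated 5 hr, dosed, and given reagent at 16 hr, with 1 hr further at 37C.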

[5] = biological target: Acetylcholinesterase (Homo sapiens) (UniProt P22303); assay: Acetylcholinesterase (AChE) small molecule antagonists: colormetric cell-based qHTS assay (AID 1347395; calls by dose curve; also: nearly all actives have a fitted effect of over 30% in size; also: potency is read from the fitted curve at half-maximal effect)
Summary of the method: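 After overnight attachment at 37 C, SH-SY5Y cells get 30 min compound exposure; detection cocktail (acetylthiocholine, DTNB) then incubates 90 min at 37 C, and absorbance reflects AChE-generated thiocholine.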

[6] = biological target: Acetylcholinesterase (Homo sapiens) (UniProt P22303); assay: Acetylcholinesterase (AChE) small molecule antagonists: enzyme-based qHTS assay (AID 1347397; calls by dose curve; also: nearly all actives have a fitted effect of over 55% in size; also: potency is read from the fitted curve at half-maximal effect); details: Potency: AChE enzyme activity inhibition
Summary of the method: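 Colorimetric DTNB readout of acetylthiocholine hydrolysis, 10 min at room temperature, after 30 min room-temperature exposure of 50 mU/mL recombinant human enzyme to compound; DMSO vehicle control.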

[7] = biological target: Acetylcholinesterase (Homo sapiens) (UniProt P22303); assay: Acetylcholinesterase (AChE) small molecule antagonists: fluorescence cell-based qHTS assay (AID 1347398; calls by dose curve; also: nearly all actives have a fitted effect of over 50% in size; also: potency is read from the fitted curve at half-maximal effect); details: Potency: AChE activity
Summary of the method: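 Cellular AChE activity read as thiocholine from acetylthiocholine hydrolysis, detected by Thiolite Green fluorescence at 490/520 nm after 40 min at room temperature. Compounds were pre-incubated 30 min at 37 C on adherent SH-SY5Y cells.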

[8] = biological target: Acetylcholinesterase (Homo sapiens) (UniProt P22303); assay: Acetylcholinesterase (AChE) small molecule antagonists: enzyme-based qHTS assay with human liver microsomes (AID 1347399; calls by dose curve; also: nearly all actives have a fitted effect of over 60% in size); details: Potency: qHTS inhibition
Summary of the method: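 Recombinant human AChE (50 mU/mL in the enzyme mix) and human liver microsomes (0.25 mg/mL final) were preincubated with compound and NADPH (0.25 mg/mL final) for 30 min at 37 C. Acetylthiocholine/DTNB was then added; thiocholine was read colorimetrically after 10 min at room temperature.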

[9] = biological target: Cytochrome P450 2C19 (Homo sapiens) (UniProt P33261); assay: Cytochrome P450 Family 2 Subfamily C Member 19 (CYP2C19) small molecule antagonists: luciferase reporter qHTS assay (AID 1671197); also: nearly all actives have a fitted effect of over 65% in size; also: potency is read from the fitted curve at half-maximal effect
Summary of the method: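 Relative luminescence units recorded 20 min after the detection reagent stopped a 1 h, 37C CYP2C19 reaction on proluciferin substrate, which was started by NADPH regeneration following 10 min room-temperature compound preincubation; ketoconazole positive control.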

[10] = biological target: Cytochrome P450 2C9 (Homo sapiens) (UniProt P11712); assay: Cytochrome P450 Family 2 Subfamily C Member 9 (CYP2C9) small molecule antagonists: luciferase reporter qHTS assay (AID 1671198); also: nearly all actives have a fitted effect of over 50% in size; also: potency is read from the fitted curve at half-maximal effect
Summary of the method: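 Enzyme-substrate mix preincubated with compound 10 min at room temperature; reaction started with NADPH regeneration solution, 1 h 37C. Luminescent luciferin product read after 20 min detection reagent.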

[11] = biological target: Cytochrome P450 3A4 (Homo sapiens) (UniProt P08684); assay: Cytochrome P450 Family 3 Subfamily A Member 4 (CYP3A4) small molecule antagonists: luciferase reporter qHTS assay (AID 1671201); also: nearly all actives have a fitted effect of over 50% in size; also: potency is read from the fitted curve at half-maximal effect
Summary of the method: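 CYP3A4 activity was followed with a P450-Glo proluciferin substrate. Test compounds in DMSO were preincubated 10 min; NADPH regeneration then ran 1 h, and light output was read 20 min after detection reagent.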

[12] = Caspase-3/7 induction in CHO-K1 cells by small molecules, qHTS cell viability counter screen (AID 1346979); also: nearly all actives have a fitted effect of over 35% in size; also: potency is read from the fitted curve at half-maximal effect
Summary of the method: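 Following a 5hr settling period, CHO-K1 cells at 1,500 per well received DMSO-dissolved compounds. Cell viability was quantified 16hr later by CellTiter-Fluor fluorescence, measured after 1hr with reagent at 37C.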

[13] = biological target: Nuclear receptor subfamily 1 group I member 2 (Homo sapiens) (UniProt O75469); assay: Human pregnane X receptor (PXR) small molecule agonists, qHTS assay (AID 1346982); also: nearly all actives have a fitted effect of over 35% in size; also: potency is read from the fitted curve at half-maximal effect
Summary of the method: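 Agonist mode: luminescence from ONE-Glo after 24 h compound exposure at 37C in HepG2 cells carrying hPXR-responsive CYP3A4 luciferase, plated in charcoal-stripped serum medium 5 h beforehand.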

[14] = biological target: Voltage-gated inwardly rectifying potassium channel KCNH2 (Homo sapiens) (UniProt Q12809); assay: Human Ether-a-go-go-Related Gene (hERG) channel small molecule antagonists: fluorescence cell-based qHTS assay (AID 1671200); also: nearly all actives have a fitted effect of over 50% in size; also: potency is read from the fitted curve at half-maximal effect
Summary of the method: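 In this thallium-flux screen, overnight-cultured U2OS cells bearing the channel are dye-loaded in darkness for an hour, rested 10 min at room temperature, and then monitored kinetically at 480/540 nm for two minutes post-stimulus.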

[15] = biological target: Nuclear receptor subfamily 1 group I member 2 (Homo sapiens) (UniProt O75469); assay: CYP3A4 induction through human pregnane X receptor (PXR) by small molecules, qHTS assay (AID 1346984); also: nearly all actives have a fitted effect of over 40% in size
Summary of the method: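 Read-out is luminescence after One-Glo addition, following a 3 hr, 37C incubation with Luciferin-IPA CYP3A4 substrate (3uM final). Before that, compounds were on DPX-2 cells (HepG2 co-transfected with PXR element plus CYP3A4-promoter luciferase) for 24 hr at 37C.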

[16] = biological target: Nuclear receptor subfamily 1 group I member 2 (Homo sapiens) (UniProt O75469); assay: Human pregnane X receptor (PXR) activation by small molecules, qHTS assay (AID 1346985); also: nearly all actives have a fitted effect of over 40% in size
Summary of the method: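 DPX-2 cells (HepG2 co-transfected with a PXR response element and a CYP3A4-promoter luciferase construct) were seeded at 2,000 per well, rested 5 hr at 37C, then exposed to DMSO-dissolved compounds for 24 hr. Activation was read as luciferase luminescence.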

[17] = biological target: Cytochrome P450 2D6 (Homo sapiens) (UniProt P10635); assay: Cytochrome P450 Family 2 Subfamily D Member 6 (CYP2D6) small molecule antagonists: luciferase reporter qHTS assay (AID 1671196); also: nearly all actives have a fitted effect of over 50% in size; also: potency is read from the fitted curve at half-maximal effect
Summary of the method: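 CYP2D6 activity was followed as luminescence from its luciferin product after a 1 h NADPH-driven reaction at room temperature. Enzyme-substrate mix and compound were pre-incubated for 10 min, and the signal was read 20 min after adding detection reagent.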

[18] = biological target: Cytochrome P450 1A2 (Homo sapiens) (UniProt P05177); assay: Cytochrome P450 Family 1 Subfamily A Member 2 (CYP1A2) small molecule antagonists: luciferase reporter qHTS assay (AID 1671199); also: nearly all actives have a fitted effect of over 50% in size; also: potency is read from the fitted curve at half-maximal effect
Summary of the method: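 Luminescence from luciferin formed by CYP1A2 from a proluciferin substrate, read 20 min after detection reagent. Compound was pre-incubated 10 min with enzyme-substrate, and reaction started with NADPH regeneration solution for 1 h at room temperature; furafylline control.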

Sequence of Voltage-gated inwardly rectifying potassium channel KCNH2 (Homo sapiens) (Q12809 whole entry, looked up): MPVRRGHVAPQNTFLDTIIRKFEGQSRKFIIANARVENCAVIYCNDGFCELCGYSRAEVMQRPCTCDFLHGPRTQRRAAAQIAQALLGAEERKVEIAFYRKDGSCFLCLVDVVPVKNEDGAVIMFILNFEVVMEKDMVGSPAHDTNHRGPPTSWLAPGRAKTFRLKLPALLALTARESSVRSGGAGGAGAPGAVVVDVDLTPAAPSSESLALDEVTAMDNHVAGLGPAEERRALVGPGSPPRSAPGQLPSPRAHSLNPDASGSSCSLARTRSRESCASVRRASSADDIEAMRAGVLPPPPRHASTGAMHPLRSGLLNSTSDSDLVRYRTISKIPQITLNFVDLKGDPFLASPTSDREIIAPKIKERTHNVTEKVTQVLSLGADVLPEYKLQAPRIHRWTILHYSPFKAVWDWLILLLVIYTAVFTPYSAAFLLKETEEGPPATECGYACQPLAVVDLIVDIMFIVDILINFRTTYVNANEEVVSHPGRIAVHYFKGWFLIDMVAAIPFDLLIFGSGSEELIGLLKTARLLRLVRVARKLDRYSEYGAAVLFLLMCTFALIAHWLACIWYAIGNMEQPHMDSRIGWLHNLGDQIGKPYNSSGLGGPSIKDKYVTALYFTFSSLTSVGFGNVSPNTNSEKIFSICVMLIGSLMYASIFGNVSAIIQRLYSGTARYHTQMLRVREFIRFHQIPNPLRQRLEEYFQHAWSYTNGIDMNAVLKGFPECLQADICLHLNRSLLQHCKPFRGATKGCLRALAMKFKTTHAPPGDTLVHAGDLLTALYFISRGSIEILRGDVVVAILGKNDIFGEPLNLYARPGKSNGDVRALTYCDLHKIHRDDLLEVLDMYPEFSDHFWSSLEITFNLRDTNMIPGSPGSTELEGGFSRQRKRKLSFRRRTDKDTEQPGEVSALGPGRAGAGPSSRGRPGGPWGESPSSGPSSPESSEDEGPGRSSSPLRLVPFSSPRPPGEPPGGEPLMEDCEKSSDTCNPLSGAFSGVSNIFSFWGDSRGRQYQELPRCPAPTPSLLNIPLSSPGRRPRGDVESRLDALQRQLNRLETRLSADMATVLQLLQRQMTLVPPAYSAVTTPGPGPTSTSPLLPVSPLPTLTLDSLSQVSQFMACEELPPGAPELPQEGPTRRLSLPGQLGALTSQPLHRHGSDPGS
Sequence of Cytochrome P450 2C19 (Homo sapiens) (P33261 whole entry, looked up): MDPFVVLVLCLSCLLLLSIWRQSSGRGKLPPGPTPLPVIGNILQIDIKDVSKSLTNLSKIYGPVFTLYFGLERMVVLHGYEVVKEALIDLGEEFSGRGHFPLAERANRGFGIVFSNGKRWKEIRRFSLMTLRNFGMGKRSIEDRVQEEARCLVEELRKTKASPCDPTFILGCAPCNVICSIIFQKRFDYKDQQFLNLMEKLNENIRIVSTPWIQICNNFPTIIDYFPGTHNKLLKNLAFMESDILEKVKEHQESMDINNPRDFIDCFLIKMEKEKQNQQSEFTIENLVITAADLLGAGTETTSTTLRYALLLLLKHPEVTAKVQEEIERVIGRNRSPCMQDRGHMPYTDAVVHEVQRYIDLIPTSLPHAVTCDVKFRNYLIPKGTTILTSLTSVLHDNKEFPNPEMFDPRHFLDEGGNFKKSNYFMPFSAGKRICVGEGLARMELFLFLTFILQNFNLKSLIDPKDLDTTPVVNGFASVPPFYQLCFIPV
Sequence of Cytochrome P450 3A4 (Homo sapiens) (P08684 whole entry, looked up): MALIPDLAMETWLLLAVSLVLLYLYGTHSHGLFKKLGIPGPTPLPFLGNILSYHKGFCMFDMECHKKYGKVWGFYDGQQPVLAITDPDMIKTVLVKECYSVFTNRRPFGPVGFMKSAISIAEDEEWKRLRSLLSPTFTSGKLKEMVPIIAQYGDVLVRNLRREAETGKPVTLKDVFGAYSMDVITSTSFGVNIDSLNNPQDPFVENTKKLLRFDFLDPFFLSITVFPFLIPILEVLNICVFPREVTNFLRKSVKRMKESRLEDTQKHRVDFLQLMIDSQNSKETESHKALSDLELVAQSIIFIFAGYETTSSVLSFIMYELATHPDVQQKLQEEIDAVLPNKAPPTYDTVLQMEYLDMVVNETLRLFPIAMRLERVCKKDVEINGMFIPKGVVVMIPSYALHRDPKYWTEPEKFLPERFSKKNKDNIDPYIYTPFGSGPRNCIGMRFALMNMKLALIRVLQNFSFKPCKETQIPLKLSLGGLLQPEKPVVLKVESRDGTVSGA
Sequence of Cytochrome P450 2C9 (Homo sapiens) (P11712 whole entry, looked up): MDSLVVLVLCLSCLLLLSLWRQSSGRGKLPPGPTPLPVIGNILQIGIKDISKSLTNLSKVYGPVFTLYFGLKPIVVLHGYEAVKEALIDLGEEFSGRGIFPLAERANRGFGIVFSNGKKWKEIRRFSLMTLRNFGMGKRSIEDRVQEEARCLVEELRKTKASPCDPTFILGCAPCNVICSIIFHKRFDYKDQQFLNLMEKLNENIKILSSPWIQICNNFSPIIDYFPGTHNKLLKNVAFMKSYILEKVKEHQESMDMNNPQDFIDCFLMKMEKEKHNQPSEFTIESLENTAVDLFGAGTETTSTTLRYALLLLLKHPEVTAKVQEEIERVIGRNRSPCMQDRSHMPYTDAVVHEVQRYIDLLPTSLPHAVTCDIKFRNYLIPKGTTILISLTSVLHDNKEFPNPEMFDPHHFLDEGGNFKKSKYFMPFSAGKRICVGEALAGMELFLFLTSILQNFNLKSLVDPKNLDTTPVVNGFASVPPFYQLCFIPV
Sequence of Nuclear receptor subfamily 1 group I member 2 (Homo sapiens) (O75469 whole entry, looked up): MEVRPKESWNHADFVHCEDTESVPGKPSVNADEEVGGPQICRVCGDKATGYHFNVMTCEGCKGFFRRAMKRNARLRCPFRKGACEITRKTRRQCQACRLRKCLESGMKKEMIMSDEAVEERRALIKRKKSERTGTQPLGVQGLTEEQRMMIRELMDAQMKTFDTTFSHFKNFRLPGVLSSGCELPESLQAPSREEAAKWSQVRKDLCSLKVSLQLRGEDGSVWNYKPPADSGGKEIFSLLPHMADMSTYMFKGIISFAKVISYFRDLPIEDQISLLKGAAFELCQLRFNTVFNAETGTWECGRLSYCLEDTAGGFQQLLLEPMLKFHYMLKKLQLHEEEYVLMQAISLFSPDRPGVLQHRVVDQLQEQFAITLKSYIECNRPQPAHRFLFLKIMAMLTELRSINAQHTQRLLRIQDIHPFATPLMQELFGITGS
Sequence of Acetylcholinesterase (Homo sapiens) (P22303 whole entry, looked up): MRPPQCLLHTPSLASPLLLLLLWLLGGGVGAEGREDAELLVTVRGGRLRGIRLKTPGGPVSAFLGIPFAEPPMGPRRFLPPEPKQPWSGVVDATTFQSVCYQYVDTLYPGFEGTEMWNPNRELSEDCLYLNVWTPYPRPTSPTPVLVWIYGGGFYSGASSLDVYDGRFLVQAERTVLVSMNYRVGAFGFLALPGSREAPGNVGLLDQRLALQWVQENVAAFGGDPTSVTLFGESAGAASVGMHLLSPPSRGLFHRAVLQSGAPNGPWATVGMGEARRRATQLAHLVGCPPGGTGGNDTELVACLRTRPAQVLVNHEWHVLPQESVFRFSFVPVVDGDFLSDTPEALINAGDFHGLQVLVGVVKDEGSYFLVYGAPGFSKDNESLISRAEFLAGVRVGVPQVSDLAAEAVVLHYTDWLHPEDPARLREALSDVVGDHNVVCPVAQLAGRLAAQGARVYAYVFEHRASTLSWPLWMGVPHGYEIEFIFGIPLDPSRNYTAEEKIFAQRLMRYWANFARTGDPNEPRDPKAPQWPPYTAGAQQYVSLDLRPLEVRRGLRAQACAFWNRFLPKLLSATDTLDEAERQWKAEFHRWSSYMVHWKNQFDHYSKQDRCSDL
Sequence of Cytochrome P450 2D6 (Homo sapiens) (P10635 whole entry, looked up): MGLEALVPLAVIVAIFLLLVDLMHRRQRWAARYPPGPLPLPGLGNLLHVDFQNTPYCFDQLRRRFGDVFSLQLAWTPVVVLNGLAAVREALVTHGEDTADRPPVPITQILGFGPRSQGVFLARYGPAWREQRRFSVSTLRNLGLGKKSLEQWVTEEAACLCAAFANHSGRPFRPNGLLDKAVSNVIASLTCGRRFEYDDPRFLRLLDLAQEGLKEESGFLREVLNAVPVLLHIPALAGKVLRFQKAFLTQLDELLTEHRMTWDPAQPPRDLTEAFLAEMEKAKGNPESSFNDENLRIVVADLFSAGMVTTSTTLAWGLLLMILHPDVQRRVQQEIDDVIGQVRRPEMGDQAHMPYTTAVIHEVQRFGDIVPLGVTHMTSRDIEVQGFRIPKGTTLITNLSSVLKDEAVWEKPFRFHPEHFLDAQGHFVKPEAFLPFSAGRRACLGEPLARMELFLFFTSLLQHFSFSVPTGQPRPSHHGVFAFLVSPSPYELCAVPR
Sequence of Cytochrome P450 1A2 (Homo sapiens) (P05177 whole entry, looked up): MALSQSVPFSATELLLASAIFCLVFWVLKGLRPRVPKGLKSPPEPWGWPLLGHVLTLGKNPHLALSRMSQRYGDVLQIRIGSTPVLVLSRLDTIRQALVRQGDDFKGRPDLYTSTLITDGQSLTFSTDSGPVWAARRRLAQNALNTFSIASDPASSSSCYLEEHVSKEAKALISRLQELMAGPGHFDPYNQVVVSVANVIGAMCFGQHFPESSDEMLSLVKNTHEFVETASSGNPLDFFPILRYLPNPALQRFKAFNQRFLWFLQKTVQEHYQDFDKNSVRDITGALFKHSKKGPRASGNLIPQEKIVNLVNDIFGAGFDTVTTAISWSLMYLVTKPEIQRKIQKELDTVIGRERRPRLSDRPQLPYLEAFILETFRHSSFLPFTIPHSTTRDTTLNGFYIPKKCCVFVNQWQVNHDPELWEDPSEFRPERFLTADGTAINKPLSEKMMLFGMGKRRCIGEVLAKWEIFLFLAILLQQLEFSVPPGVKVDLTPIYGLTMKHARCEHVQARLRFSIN

| SMILES | Potency [1] | Potency [2] | Potency [3] | Potency [4] | Potency [5] | Potency [6] | Potency [7] | Potency [8] | Potency [9] | Potency [10] | Potency [11] | Potency [12] | Potency [13] | Potency [14] | Potency [15] | Potency [16] | Potency [17] | Potency [18] |
| --- | --- | --- | --- | --- | --- | --- | --- | --- | --- | --- | --- | --- | --- | --- | --- | --- | --- | --- |
| CCc1cc2c(s1)-n1c(C)nnc1CN=C2c1ccccc1Cl | inactive | inactive | inactive | inactive | inactive | inactive | inactive | inactive | inactive | inactive | inactive |  |  |  |  |  |  |  |
| CC1(C)COP(Oc2ccccc2)OC1 |  | inactive | inactive | inactive | inactive | inactive | inactive |  | inactive | inactive | inactive | inactive | inactive | inactive |  |  |  |  |
| CN1CCC(O)(c2ccc(F)cc2)C(C(=O)c2ccc(F)cc2)C1 (centres undefined) |  | inactive |  | inactive | inactive | inactive |  | inactive | inactive | inactive |  | inactive | 13.3 µM (active) |  | inactive | inactive | 17.4 µM (active) | inactive |
| CCN(CC)C(=O)[C@@H]1C=C2c3cccc4[nH]cc(c34)C[C@H]2N(C)C1 |  | inactive | inactive |  | 73.8 µM (active) | 104 µM (active) | 58.7 µM (active) | inactive | 165 µM (active) |  | 82.8 µM (active) | 89.8 µM (active) | 80 µM (active) | inactive |  |  | 0.466 µM (active) |  |
| O=C(Nc1ccccc1)N(Cc1ccc(Cl)cc1)C1CCCC1 | 61.1 µM (active) | inactive | inactive |  | inactive | inactive | inactive | inactive | 7.1 µM (active) | 15.9 µM (active) | 11.2 µM (active) |  | 6.11 µM (active) |  |  |  |  |  |
| CCC(=O)C(CCN(C)C)(c1ccccc1)c1ccccc1 |  | inactive | inactive | inactive | inactive |  | inactive | inactive | 11 µM (active) |  |  | inactive | 16.8 µM (active) |  |  |  |  | inactive |
| NC(=O)O | inactive | inactive | inactive |  | inactive | inactive | inactive | inactive | inactive | inactive | inactive |  | inactive |  |  |  | inactive | inactive |
| CC(CCc1ccccc1)NC(C)C(O)c1ccc(O)cc1 (centres undefined) |  | inactive |  | inactive | inactive | inactive |  | inactive | 9.77 µM (active) | inactive | inactive | inactive | inactive | 4.77 µM (active) |  |  | 0.436 µM (active) | 15.5 µM (active) |
| CC(C(O)c1ccccc1)N(C)C/C=C/c1ccccc1 (centres undefined) |  | inactive | inactive | inactive | inactive | inactive |  | inactive |  |  |  | inactive | inactive | 10.7 µM (active) |  |  |  |  |
| CCN(CC)c1nc(C)cc(OP(=S)(OC)OC)n1 | inactive | inactive | inactive | inactive |  | inactive |  | inactive | 0.178 µM (active) | 22.4 µM (active) | 2.24 µM (active) |  | inactive |  |  |  |  |  |
| ClCC(Cl)Cl | inactive | inactive |  | inactive | 36.8 µM (active) | inactive |  | inactive | inactive | inactive | inactive |  | inactive | inactive |  |  |  |  |
| N#CC(O)c1ccccc1 (centres undefined) | inactive | inactive | inactive |  | inactive | inactive | inactive |  | inactive | inactive |  |  |  |  |  |  | 35.5 µM (active) |  |
| Nc1cc(Cl)ccc1O | inactive | inactive | inactive |  | inactive |  | inactive |  | 21.7 µM (active) | 30.7 µM (active) |  |  |  |  |  |  | 34.4 µM (active) | 30.7 µM (active) |
| CC1=C(C(=O)Nc2ccccc2)S(=O)(=O)CCO1 |  | inactive | inactive |  | inactive | inactive | inactive | inactive | inactive |  | inactive | 61.1 µM (active) | inactive | inactive |  |  |  |  |
| O=C(CCCN1CCC(n2c(=O)[nH]c3ccccc32)CC1)c1ccc(F)cc1 |  | inactive | inactive | inactive | inactive | inactive | inactive | inactive | inactive |  | inactive | inactive | 13.3 µM (active) | 1.51 µM (active) | inactive | inactive |  | inactive |
| CN1CCC(N(Cc2ccccc2)c2ccccc2)CC1 |  | inactive | inactive | inactive | inactive |  | inactive | inactive | inactive | inactive | inactive | inactive | inactive | 5.35 µM (active) |  |  | 0.309 µM (active) | inactive |
| CCCCCCBr | inactive | inactive | inactive | inactive |  |  |  |  |  |  |  |  |  | inactive |  |  |  |  |
| Nc1cnn(-c2ccccc2)c(=O)c1Cl | inactive | inactive |  | inactive | inactive | inactive | inactive | inactive | inactive |  | inactive |  | inactive |  |  |  |  | inactive |
